# Most compounds without a hit are left out; they make up all but 6.1% or so of the library.
# ALOX15 inhib: 15-hLO (ALOX15) enzyme inhibition; AID 887; purified 15hLO-1, xylenol orange hydroperoxide absorbance; hit rate 1.4% among 74,000; Potency, µM (highest dose often 57.1 µM), inactives show at the top dose activity change, negative = inhibition, actives largely listed as inhibitors; further: nearly all actives have a fitted effect of over 55% in size
#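 Inhibition is scored from a chromogenic endpoint. After 15 min enzyme-compound contact, arachidonic acid (50 uM final) reacts 6 min with 40 nM 15hLO-1 at room temperature, then Fe-XO reagent is added for 30 min and absorbance ratio recorded.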
# Bst PK mod: modulators of Bacillus stearothermophilus pyruvate kinase; purified pyruvate kinase, luminescence ATP production; ribose 5-phosphate activator present at AC10; Potency, µM; hit rate 1.2% among 51,000; AID 361; in the data active means potency below about 11 µM; inconclusive means mostly about 12 µM to 25 µM;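 the screen sought inhibitors and activators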;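 further: scaled between full activation by ribose 5 phosphate and full inhibition by luteolin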
# Luciferase inh: firefly luciferase inhibition. Potency, µM (titrated, usually from 57.1 µM), inactives show at the top dose activity change, negative = inhibition, actives largely listed as inhibitors. P08659. purified firefly luciferase, luminescence, 8 min. hit rate 2.2% among 72,000; further: nearly all actives have a fitted effect of over 40% in size
# Target sequence (P08659 whole entry, looked up): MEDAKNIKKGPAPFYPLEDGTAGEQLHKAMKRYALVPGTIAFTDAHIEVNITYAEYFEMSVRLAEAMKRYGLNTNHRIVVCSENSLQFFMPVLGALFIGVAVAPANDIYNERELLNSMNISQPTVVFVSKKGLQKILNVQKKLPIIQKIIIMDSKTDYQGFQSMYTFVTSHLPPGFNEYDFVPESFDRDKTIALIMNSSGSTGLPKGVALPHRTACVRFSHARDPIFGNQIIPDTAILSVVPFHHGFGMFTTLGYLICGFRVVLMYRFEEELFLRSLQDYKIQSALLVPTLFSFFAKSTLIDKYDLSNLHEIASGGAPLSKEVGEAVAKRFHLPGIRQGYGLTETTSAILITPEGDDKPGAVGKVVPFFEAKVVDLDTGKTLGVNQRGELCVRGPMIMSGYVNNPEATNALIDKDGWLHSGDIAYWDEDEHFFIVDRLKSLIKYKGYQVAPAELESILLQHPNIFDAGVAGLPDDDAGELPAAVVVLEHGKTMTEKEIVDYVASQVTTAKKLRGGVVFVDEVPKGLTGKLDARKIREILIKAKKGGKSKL
#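 Substrate buffer containing 10 uM ATP (pH 7.2 imidazole, Mg2+, KCl, detergent, BSA) is dispensed, compound pinned in, then luciferase/luciferin detector mix added. After 8 min at ambient temperature, light output is measured.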
# Tau fil binding: tau filament binding; P10636; recombinant tau filaments, thioflavin S fluorescence, 15 h; filaments grown with octadecylsulfate alongside compound; Potency, µM (doses to about 57.1 µM), without a hit: top-dose activity change, negative = inhibition; hit rate 2% among 71,000;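 further: actives lower thioflavin S fluorescence by blocking filaments or displacing dye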
#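 ThS-based fibril read: tau 1 uM final, inducer ODS 30 uM final, 37 C for 15 h, ex 450/em 510 nm.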
# ERK AVP inh: blocks ERK signaling stimulated by vasopressin. AID 995. HEK293-V1b, vasopressin-stimulated pERK AlphaScreen. hit rate 0.99% among 72,000. Potency, µM (top dose mostly 57.5 µM), for inactives: top-dose activity, negative = inhibition, hits mostly inhibitors; further: nearly all actives have a fitted effect of over 55% in size
#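 HEK293 cells stably expressing V1b receptor, seeded overnight in 1% FBS, were treated with compounds for 30 min at 37C, then stimulated 5 min with 25 nM vasopressin; phospho-ERK read by AlphaScreen SureFire after lysis.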
# Hsp90 Hop PPI: changes Hsp90-Hop TPR2A binding signal, up or down; AlphaScreen TPR2A-His6 binding biotin-Hsp90 C-terminal peptide; Potency, µM (top dose mostly 57 µM), for inactives: at the top dose activity change, negative = inhibition; hit rate 0.44% among 71,000; active means well fitted curve in either direction with a large enough effect; inconclusive means small, poorly fitted or top-dose-only effect, or another doubt
# * marks the source's active call; other numbers are inactive results; i = inactive; ? = inconclusive; . = no result given; ! = a repeat was not active; [ ] = remark or other dose. Unless noted, the call rests on the fitted dose curve; in most records, active means well fitted curve in the direction sought with a large enough effect; inconclusive means small, poorly fitted or top-dose-only effect, or another doubt; inactive means no such curve, though single readings can be large; an effect the other way counts as inactive or inconclusive. Unless noted, on the % scale 0 is the no-effect control and ±100 the full control effect; potency means the concentration at half of the fitted maximal effect.
SMILES,ALOX15 inhib,Bst PK mod,Luciferase inh,Tau fil binding,ERK AVP inh,Hsp90 Hop PPI
CC1CC2C3CC(F)C4=CC(=O)C=C[C@@]4(C)[C@@]3(F)C(O)C[C@]2(C)[C@]1(O)C(=O)COC(=O)C(C)(C)C (stereo not given in full),-3%,.,.,.,10%,.
Fc1cccc2sc(Nc3nnc(-c4ccco4)o3)nc12,7%,.,25µM*,-4%,25%,-6%
CCc1ccc2oc(-c3cc(N=Cc4cccc(OC)c4O)ccc3O)nc2c1,-9%,1.3*,1.3µM*,13µM*,-9%,-7%
CC(=O)OCC1OC(C#Cc2ccccc2)C=CC1OC(C)=O (stereo not given),-2%[11.4 µM],.,.,.,26%[11.5 µM],.
COC(=O)c1c(C(=O)OC)c2n(c1C)Cc1ccccc1C2,7.9µM*,.,-1%,-26%,-29%,-4%
Nc1nc(Nc2ccccc2)nc2ccccc12,?,5.5*,6.3µM*,56%,13µM*,-2%
COc1cc(OC)c2c(=O)c(-c3ccccc3)c(C)oc2c1OC,5%,.,.,.,6%,.
COC(=O)c1cc(CSc2nnc(-c3ccccc3)c(-c3ccccc3)n2)oc1C,9%,>57,-1%,16µM*,7%,-2%
CC(=O)C1=C(C)NC(SCC(=O)c2ccc(C)cc2)=C(C#N)C1c1ccco1 (stereo not given),13µM*,.,-14%,217%,-15%,15%
CN(C)c1ccc(-c2nc(NCCc3cnc[nH]3)c3ccccc3n2)cc1,33%,.,0.79µM*,i,-20%,-21%
COCC(=O)N1CCC2(CC1)CCN(c1ncccn1)CC2,-2%,.,1%[11.4 µM],14%,30%,1%
CC1=C(\C=C/C(C)=C/C=C\C(C)=C\CO)C(C)(C)CCC1,.,.,0%[11.4 µM],?,.,-6%
CC1(C)C(O)C=C[C@@]2(C)C1CC(=O)O[C@@]1(C)C3=CC(=O)OC(c4ccoc4)[C@]3(C)CCC21 (stereo not given in full),2%,.,.,.,-7%,.
C=CCn1c(-c2ccc(OC)c(OC)c2)cs/c1=N\c1ccccn1,-14%,6.9*,1%,-10%,?,-28%
N#CC1=C(SCC(=O)NC2CC2)NC(=O)C(C#N)C12CCCCC2 (stereo not given),-10%,>57,4%,13%,-17%,2%
COc1ccc(NC(=O)Cc2cccs2)c(OC)c1,-30%[11.4 µM],.,1%,3.2µM*,-3%,-7%[11 µM]
N#Cc1cnc(Nc2nc3ccccc3o2)nc1-c1ccccc1,30%,>57,2%,132%,-20%,-4%
COc1ccc(NC(=O)CN2CC(c3ccccc3)CC2=O)cc1OC (stereo not given),-2%,.,-7%,-3%,-8%,-1%[2.3 µM]
N[C@@H](C(=O)O)[C@H](CC(=O)O)c1ccc(Cl)cc1,1%[25.6 µM],.,-3%,?,-1%,0%
O=C(CSc1nnc2ccccn12)c1ccc2c(c1)OCCO2,3%,.,16µM*,1%,1%,-4%
CN(C)c1oc(-c2ccc(OCc3ccc(Cl)cc3)cc2)nc1C#N,-6%,0.25*,1%,23%,-15%,-9%
CC(C)=C1C(=O)C(c2ccccc2)=C2CN3C(=O)N(CCc4ccccc4)C(=O)[C@]3(C)[C@H]21,.,.,.,-2%,-3%,-3%
Cc1cnc(CNc2cc(-c3ccc4c(c3)OCO4)ncn2)cn1,-13%,.,-1%[2.29 µM],-7%,-4%,-1%
O=C(NC1CCS(=O)(=O)C1)c1ccc(-c2ccc(Br)cc2)o1 (stereo not given),-3%,7.8*,-2%,18%,-7%,-4%
Cn1c(=O)c(-c2cc(F)cc(F)c2)nc2cnc(Nc3ccccc3)nc21,-2%,.,0%[11.4 µM],6.3µM*,?,-20%
SMILES,ALOX15 inhib,Bst PK mod,Luciferase inh,Tau fil binding,ERK AVP inh,Hsp90 Hop PPI
CC1=C(/C=C/C(C)=C/C=C/C(C)=C/C=O)C(C)(C)CCC1,?,.,.,5µM*,7%,-10%
Cc1ccc(N=c2oc3cc(O)ccc3cc2C(N)=O)cc1,?,9.3*,13µM*,-23%,-22%,-5%
COc1cc2ncnc(Nc3cccc(Br)c3)c2cc1OC,1%[25.6 µM],.,-1%,?,-12%,-4%
COc1ccc2[nH]cc(CCNc3ccnc(-c4ccccc4Cl)n3)c2c1,-7%,.,0%[2.29 µM],-10%,40µM*,-14%
O[C@@H](c1cc(C(F)(F)F)nc2c(Cl)cc(Cl)cc12)[C@@H]1CCCCN1,-3%[11.4 µM],.,2%[11.4 µM],-16%[11.4 µM],-17%[11.5 µM],0%[11 µM]
COc1cccc(-n2c(C)c(C(C)=O)c(C(C)=O)c2C)c1,-5%,>57,5%,-5%,-10%,-4%
O=C(Nc1nsc(-c2ccccc2)n1)c1cccs1,1%,7.8*,5µM*,-9%,?,-3%
CO[C@H]1COC(=O)CCC[C@H](C)[C@@H](OC)COC(=O)C/C=C\[C@@H]1C,9%[11.4 µM],.,3%[11.4 µM],.,-2%[11.5 µM],.
COc1cccc(-c2ccc3ncnc(NCc4ccccc4OC)c3c2)c1,?,.,-4%[2.29 µM],i,?,-1%
COc1ccc(NC(=O)N2CC3(CCNCC3)C2)cc1,2%,.,-2%[11.4 µM],8%,24%,-1%
O=C(c1ccncc1)N1CCC2(CCCN(c3ncccn3)C2)CC1,4%,.,1%[11.4 µM],17%,5%,-4%
CCOC(=O)c1nn(-c2ccccc2)c(=O)c2c(N)scc12,5µM*,.,-12%,-20%,-9%,-5%
COc1ccc2[nH]cc(CCNc3ccnc(-c4ccc(N(C)C)cc4)n3)c2c1,?,.,-2%[2.29 µM],82%,?,?
CN1CCc2c(sc3c2c(=O)n(-c2ccccc2)c2nncn32)C1,?,>57,3%,-10%,?,?
COCc1nnc(NC(=O)c2sc3ccccc3c2Cl)s1,-9%,i,20µM*,14%,9%,-3%
CC(C)=NO[C@@H](C)c1cn([C@H](CO)Cc2ccccc2)nn1,6%[11.4 µM],.,0%[11.4 µM],.,12%[11.5 µM],.
Cc1cc(NC(=O)CCCC(=O)NCc2cccs2)no1,20µM*,.,-5%,164%,?,1%
CNC(=O)[C@H]1O[C@H](n2cnc3c(NCc4cccc(I)c4)nc(Cl)nc32)[C@@H](O)[C@@H]1O,-25%[25.6 µM],.,2%,13%,16µM*,-6%
CCOC(=O)c1cnn(-c2cccc(Cl)c2)c1N,1%,>57,-2%,-3%,13%,-1%
COc1ccc(N(C)S(=O)(=O)c2ccc3c(c2)oc(=O)n3C)cc1,11%,>57,1%,8%,11%,3%
CC1=CC(C)(C)Nc2ccccc21,-8%,.,.,16µM*!,11%,-5%
O=C1c2ccccc2-c2cc([N+](=O)[O-])c([N+](=O)[O-])cc21,12%[11.4 µM],.,-4%[11.4 µM],4µM*,?,-26%[11 µM]
CCSc1nnc(-c2ccc(Cl)cc2Cl)o1,3.2µM*,.,?,2%[11.4 µM],52%,24%[11 µM]
N#CCCN(CC#Cc1ccccc1)OCc1ccccc1,9%[11.4 µM],.,.,.,15%[11.5 µM],.

# Bioassay records deposited in PubChem by National Center for Advancing Translational Sciences (NCATS).
